The record followed here is PubChem BioAssay AID1792 (The Scripps Research Institute Molecular Screening Center, 2009).

About 130 (0.81%) of roughly 16,000 compounds were called active. What follows is part of a selection rich in actives, with near analogues and random picks from the rest. A number with no mark means an inactive call. Cut-off read from the data, not from the text of the source: active = inhibition above about 75%; inactive = the rest.

For the experiment, the target named is NADPH oxidase 1 (Homo sapiens) (UniProt Q9Y5S8). Put plainly: inhibitors of human NADPH oxidase 1 (Nox1) (AID 1792). Particulars: HT29 cells, luminol chemiluminescence ROS; at 6.7 µM; hits give high values.
Sequence of NADPH oxidase 1 (Homo sapiens) (Q9Y5S8 whole entry, looked up): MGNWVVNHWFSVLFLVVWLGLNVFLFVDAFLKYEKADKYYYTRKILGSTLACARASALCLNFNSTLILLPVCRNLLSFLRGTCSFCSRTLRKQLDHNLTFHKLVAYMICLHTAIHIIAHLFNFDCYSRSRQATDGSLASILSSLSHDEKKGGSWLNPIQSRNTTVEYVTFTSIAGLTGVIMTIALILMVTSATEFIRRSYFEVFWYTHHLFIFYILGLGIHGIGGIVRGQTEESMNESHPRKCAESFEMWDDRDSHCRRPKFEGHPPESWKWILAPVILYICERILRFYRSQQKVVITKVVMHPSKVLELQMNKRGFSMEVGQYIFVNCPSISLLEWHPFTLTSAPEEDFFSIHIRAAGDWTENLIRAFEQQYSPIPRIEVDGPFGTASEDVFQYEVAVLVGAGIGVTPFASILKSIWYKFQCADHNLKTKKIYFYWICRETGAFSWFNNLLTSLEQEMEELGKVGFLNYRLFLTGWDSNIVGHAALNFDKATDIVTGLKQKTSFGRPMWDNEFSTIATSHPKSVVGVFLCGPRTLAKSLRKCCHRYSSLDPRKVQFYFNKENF
Take `O=C(O)C#Cc1cccc2ccccc12`: the inhibition was -49.7%. Next, `CCCN(CCC)S(=O)(=O)c1ccc(C(=O)N2CC3CCC(CC3)C2)cc1`: -49.5%; `O=S(=O)(Cc1cccc(C(F)(F)F)c1)NCc1ccc2c(c1)OCO2`: -29.2%. Take `CC(C)CC(NC(=O)OC(C)(C)C)C(=O)OCc1ccc(CC(=O)O)cc1` (stereo not drawn): the inhibition is -5%. On to `O=C(NCc1cccnc1)Nc1cccc(NC(=O)NCc2cccnc2)c1F`, for which the inhibition is -23.7%. Next, `O=C1C(Cl)=C(Oc2cc(Cl)c(Cl)cc2Cl)C(=O)c2ccccc21`: 64%. Next, `O=c1c(-c2nc(-c3ccc(C(F)(F)F)cc3)no2)cnc2n1CCS2`: -4.83%; `CC1(C)C2CC[C@](C)(C2)C1NC(=O)c1c(Cl)cccc1Cl` (stereo partly drawn): -15.2%; `FC(F)(F)c1cc(-c2ccc(Br)cc2)n[nH]1`: -47%. `CC(C)(C)c1ccc(NC(=O)c2ccco2)c(NC(=O)C(Cl)(Cl)Cl)c1`: the inhibition was 6.12%. Turning to `Clc1ccc(CO/N=C/c2nc3ccccc3s2)cc1`, the inhibition is -46.7%.

With `COC(=O)c1ccccc1-c1c2ccc(=O)cc-2oc2cc(O)ccc12`, the inhibition was -13%.

On to `CC1(C)c2ccccc2-n2c1cc(O)c(-c1ccccc1)c2=O`, for which the inhibition is -50%. Regarding `O=C(NNc1ccc(C(F)(F)F)cn1)c1ccccc1Cl`, the inhibition was 40.9%.

For the compound `COc1cccc(NC(=S)N(CCC#N)C2CCCCC2)c1`, the inhibition is -44.9%. On to `N/C(=N/OC(=O)NC(=O)c1c(Cl)cccc1Cl)c1ccc(F)cc1F`, for which the inhibition was -11.4%. In the case of `COc1c(/C(N)=N/O)cc(C)c2c1CCC2`, the inhibition was 8.11%. With `FC(F)(F)c1cnc(NN=C2CCSCC2)c(Cl)c1`, the inhibition was -21.6%. Turning to `O=C(Oc1ccccc1N1CCCCC1)c1sc2ccccc2c1Cl`, the inhibition is 85.7% (active). Consider `O=C(O)CC(CC(=O)O)c1ccc(C(F)(F)F)cc1`, for which the inhibition was -30.4%.

For the compound `O=C1NCCN1CCNS(=O)(=O)c1cc(Cl)sc1Cl`, the inhibition is 14.5%.

As to `Cc1oc(-c2ccc(Cl)cc2)cc1C(=O)O/N=C(\N)Cc1nc2cccnc2n1C1CC1`, the inhibition is 86.4% (active).

As to `C#CC(C)(CC)OCC(O)CS(=O)(=O)O` (stereo not drawn), the inhibition is -13.2%. Consider `NS(=O)(=O)c1ccc(Oc2c(Cl)cccc2[N+](=O)[O-])cc1`, for which the inhibition was 21.2%. With `COC(=O)c1c(C)noc1-c1ccno1`, the inhibition was -21.7%. For the compound `CCOC(=O)O/N=C(\N)c1ccc(Cl)cc1`, the inhibition was 26%. Next, `CC(C)(C)c1cc(NC(=O)/C(C#N)=C/c2cccc(Cl)c2Cl)c(C(N)=O)s1`: -9.18%; `Cc1nc(-n2cccc2)sc1C(=O)N/N=C/c1ccccc1Cl`: 6.52%.
